Shown are actives, neighbours in structure and some others; about 7.5% of the full set was active somewhere.
Rab9 promoter act = Rab9 promoter activation; AID 485297; Huh7 Rab9 promoter-luciferase reporter, luminescence, 24 h; Potency, µM (doses to about 9.22 µM), for the others: top-dose activation, negative = inhibition, usual class: activators; actives 2.8% (n = 320,000); note: % of control where 0% means no effect; nearly all actives have a fitted effect of over 60% in size
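Stable Rab9-luc Huh7, 1500 cells/well, 2 h settle; cmpd in DMSO, 24 h, 37 °C/5% CO2; luciferase reagent 10 min RT; luminescence.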
SMN2 splice up = SMN2 splice variant enhancement; HEK293 SMN2-luciferase splicing reporter, luminescence, 30-36 h; Potency, µM (top dose mostly 46.1 µM), for inactives: top-dose activity change, positive = activation, most hits filed as activators; actives 2.8% (n = 210,000); note: % of control where 0% means no effect; nearly all actives have a fitted effect of over 55% in size
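HEK293 cells carry an SMN2 […]–luciferase reporter in which exon 7 inclusion puts luciferase in frame. Cells were plated 10-12 h before compound addition, then incubated 30-36 h at 37C. ONE-Glo luminescence was read; sodium butyrate at 4.5 mM final served as control.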
FLuc modulator = counter-screen for miR-21 project: firefly luciferase inhibitors or activators | purified FLuc, Km substrates, luminescence inhibition | actives 6.9% (n = 360,000) | Potency, µM (top dose mostly 57.5 µM), for inactives: top-dose activity change, negative = inhibition, usual class: inhibitors;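 note: plate controls were vehicle for no effect and reference inhibitor for full effect; nearly all actives have a fitted effect of over 55% in size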
Target sequence (P08659 whole entry, looked up): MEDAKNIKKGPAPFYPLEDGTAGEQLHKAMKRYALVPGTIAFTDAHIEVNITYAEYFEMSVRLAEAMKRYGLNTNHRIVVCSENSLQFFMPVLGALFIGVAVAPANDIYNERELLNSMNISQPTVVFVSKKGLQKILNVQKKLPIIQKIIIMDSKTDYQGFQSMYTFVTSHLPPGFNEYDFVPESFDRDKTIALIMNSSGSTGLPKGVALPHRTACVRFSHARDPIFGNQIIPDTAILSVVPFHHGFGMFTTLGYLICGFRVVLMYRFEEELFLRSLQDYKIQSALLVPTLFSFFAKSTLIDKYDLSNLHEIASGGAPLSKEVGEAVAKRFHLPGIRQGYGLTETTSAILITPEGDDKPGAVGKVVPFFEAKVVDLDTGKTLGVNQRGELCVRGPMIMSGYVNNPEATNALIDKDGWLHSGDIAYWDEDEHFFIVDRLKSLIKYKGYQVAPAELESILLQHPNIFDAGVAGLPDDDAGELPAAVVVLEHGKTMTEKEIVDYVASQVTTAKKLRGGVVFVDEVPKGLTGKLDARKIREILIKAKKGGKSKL
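Biochemical qHTS of compounds, final roughly 60 µM downward over six points, against 10 nM purified firefly luciferase using Km concentrations of substrates (10 uM D-luciferin, 10 uM ATP) in Tris acetate pH 7.5 buffer; luminescence output.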
ELG1 genotoxic = induces genotoxicity in HEK293T cells with luciferase-tagged ELG1. HEK293T ELG1-luciferase reporter, luminescence, 16 h. Potency, µM (series often up to 46 µM), inactives show at the top dose activity change, positive = activation, actives largely listed as activators. actives 1.3% (n = 330,000); note: % of control where 0% means no effect; nearly all actives have a fitted effect of over 60% in size
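Genotoxicity was scored as increased ELG1-luciferase reporter signal, measured by ONE-Glo luminescence (30 min, room temperature). Compound or vehicle exposure of the HEK293T reporter cells lasted 16 hr at 37°C.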
NPC1 prom act = activates the NPC1 promoter. Huh7 NPC1 promoter luciferase reporter, 24 h. Potency, µM (highest dose often 9.22 µM), for the others: at the top dose activation, most hits filed as activators. actives 2.4% (n = 320,000); note: % of control where 0% means no effect; nearly all actives have a fitted effect of over 60% in size
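NPC1 promoter–luciferase Huh7 cells; 24 h compound; luminescence.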
Luc counter = blocks Kinase-Glo luciferase, a counter-screen artifact; AID 1379; Potency, µM (titrated, usually from 38.3 µM), for the others: at the highest dose activity change, negative = inhibition, most hits filed as inhibitors; Q27757; Kinase-Glo luciferase, ATP luminescence, 8 min; actives 0.28% (n = 200,000); note: % is set by controls: 0 for no effect and ±100 for the full control effect; nearly all actives have a fitted effect of over 60% in size
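Kinase-Glo luciferase light output from ATP and luciferin was measured with 10 uM ATP, within the enzyme's linear range. Buffer: 50 mM imidazole pH 7.2, 50 mM KCl, 7 mM MgCl2, 0.01% Tween 20, 0.05% BSA; luminescence read after 8 min at ambient temperature.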
* = called active by the depositor; ? = inconclusive; · = no result given. Calls come from the whole dose curve; as a rule, active = well fitted curve in the direction sought with a large enough effect; inconclusive = small, poorly fitted or top-dose-only effect, or another doubt; inactive = no such curve, though single readings can be large; an effect the other way counts as inactive or inconclusive. Potency is the fitted concentration of half-maximal effect.

SMILES	Rab9 promoter act	SMN2 splice up	FLuc modulator	ELG1 genotoxic	NPC1 prom act	Luc counter
CC(C)C(NC(=O)Nc1ccccc1)C(=O)Nc1cccc(S(=O)(=O)N(C)C)c1 (stereo not drawn)	-5%	·	1%	-6%	-1%	·
Nc1nnc(/C=C/c2ccccc2)s1	?	·	24µM*	?	?	-8%
CCOc1ccc(N2CC(C(=O)Nc3nnc(Cc4ccc(OC)cc4)s3)CC2=O)cc1 (stereo not drawn)	6%	·	6%	-2%	-36%	·
Cc1ccc(/C=C/C(=O)Nc2ccccc2C(N)=O)o1	·	11µM*	9.5µM*	·	·	·
O=C1N=c2ccccc2=C1c1sc(Nc2cccc(O)c2)nc1O	5%	·	19µM*	16%	15%	·
c1ccc(COc2ccc(Nc3ncnc4nc[nH]c34)cc2)cc1	?	0%	11µM*	?	?	-7%
CCOC(=O)c1cnn(-c2ccccc2)c1N	-1%	1%	?	0%	3%	-3%
COc1ccc(Br)cc1C1N2CC3(C)CN1CC(C)(C2)C3=O (stereo not drawn)	-3%	-18%	4%	-14%	0%	0%
CC(CN1CCCCC1)OC(=O)c1ccco1 (stereo not drawn)	3%	·	1%	-1%	0%	·
COc1ccc(NC(=O)c2cc(-c3ccncc3)nc3ccccc23)c(OC)c1	·	·	·	-4%	·	·
O=C(COc1ccc2ccccc2c1)NCCNC(=O)COc1ccc2ccccc2c1	-1%	-1%	10%	-8%	-1%	2%
CCCc1ccc(OCc2ccc(C(=O)Nc3ccccc3C(=O)OC)o2)cc1	·	?	19µM*	·	·	·
CCC(=O)N/C(N)=N/c1nc(C)c2cc(OC)ccc2n1	23%	?	11µM*	10µM*	-1%	0%
COc1cc(-c2nc(SCC(=O)Nc3ccc4c(c3)OCO4)c(-c3ccccc3)[nH]2)cc(OC)c1OC	·	?	8.5µM*	·	·	·
CCn1nc(C)c(/C=N/NC(=O)Cn2nccc2C)c1C	25%	20%	?	?	27%	-4%
Nc1nc(-c2ccc3c(c2)NC(=O)CO3)cs1	3%	-39%	-10%	?	-1%	5%
CCN(CC(=O)Nc1ccc(NC(C)=O)cc1)C(=O)c1cc2ccccc2oc1=O	-3%	·	-18%	2%	-6%	·
Cc1ccc(C2CN=NC23CCc2ccccc2C3=O)cc1 (stereo not drawn)	1%	-1%	12µM*	?	8%	0%
O=C(c1ccc2c(c1)OCCO2)N(Cc1cccnc1)c1nc2c(Cl)cccc2s1	·	·	-15%	·	·	·
Nn1c(SCc2cccc(F)c2)nnc1-c1cccnc1	10%	·	3%	5%	1%	·
O=C(Nc1nnc(C2CC2)s1)c1ccc(S(=O)(=O)c2ccccc2)cc1	-3%	-14%	2%	0%	1%	-1%
CC(=O)c1cccc(NC(=O)c2cc(-c3cccs3)on2)c1	1%	·	0.85µM*	?	-2%	·
COc1cccc(-c2cc(C(=O)NC3CCCC3)no2)c1	0.63µM*	11µM*	4.3µM*	1.8µM*	1.4µM*	3%
Cc1ccccc1CSc1nc2cccnc2n1Cc1ccc(C(=O)NCCc2cccs2)cc1	·	·	5.4µM*	·	·	·
Cn1c(-c2nc(-c3ccccc3)cs2)nc2ccccc21	·	·	·	·	·	0%
Cc1ccc(C(=O)NC2CCCCC2)cc1	2.5µM*	14µM*	21µM*	30%	2.8µM*	-3%
COc1ccccc1C(=O)NNC(=O)c1cccc(Cl)c1	21%	·	-16%	16%	16%	-3%
Nc1c(-c2ccccc2)cnn1-c1cccc(C(F)(F)F)c1	3.2µM*	3.5µM*	17µM*	14%	?	0%

From PubChem BioAssay
